In PubChem BioAssay AID1209 (Sanford-Burnham Center for Chemical Genomics, 2008):
Hit rate of the full screen: of about 190,000 compounds, about 810 (0.43%) were called active. This is one part of a sample in which actives are shown more often than they occur. Cut-off read from the data, not from the text of the source: active = inhibition above about 50%; inactive = the rest.

The compounds below were run against Mannose-6-phosphate isomerase (Homo sapiens) (UniProt P34949) (assay: inhibitors of human PMI, primary screen, biochemical, fluorescence intensity, coupled assay (AID 1209;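 note: plate controls were DMSO vehicle for no effect and wells lacking substrate for full effect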)). Conditions: purified PMI enzyme, at 20 µM, hits give high values.
Mannose-6-phosphate isomerase (Homo sapiens), sequence (P34949 whole entry, looked up): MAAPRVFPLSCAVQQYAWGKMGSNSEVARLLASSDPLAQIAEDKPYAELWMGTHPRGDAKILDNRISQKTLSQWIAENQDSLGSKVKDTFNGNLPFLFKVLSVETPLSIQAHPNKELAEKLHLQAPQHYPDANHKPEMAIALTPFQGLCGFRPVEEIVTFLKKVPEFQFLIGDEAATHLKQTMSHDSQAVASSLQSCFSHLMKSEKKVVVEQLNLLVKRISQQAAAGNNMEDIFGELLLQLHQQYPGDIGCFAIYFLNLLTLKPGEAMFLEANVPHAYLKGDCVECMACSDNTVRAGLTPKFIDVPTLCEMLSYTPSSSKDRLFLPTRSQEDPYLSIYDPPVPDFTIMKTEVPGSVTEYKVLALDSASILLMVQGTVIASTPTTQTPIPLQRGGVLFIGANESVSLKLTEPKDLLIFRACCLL
With `C=CCn1c(=S)[nH]c2ccccc2c1=O` the inhibition was 1.8% (inactive). `O=C(CN1C(=O)c2ccccc2S1(=O)=O)Nc1ccc(S(=O)(=O)N2CCCCCC2)cc1` was tested, and the inhibition was 18.7% (inactive). `CC(C)(C)C(=O)CSc1nnc(Nc2ccccc2)s1` was tested, and the inhibition was 39.6% (inactive). `O=C1c2ccccc2C(=O)N1CCSc1ncn[nH]1` was tested, and the inhibition was -7.4% (inactive). In the case of `Cc1cc(C)cc(N(C(=O)CNS(=O)(=O)c2ccccc2)C(C(=O)NCc2ccccc2)c2ccc(C)o2)c1` (stereo unspecified), the inhibition is reported as 18.8% (inactive). `c1cc2nnnn2nc1N1CCCCC1` was tested, and the inhibition was -6.5% (inactive). With `Cc1ccc(OCC(=O)N/N=C/c2ccco2)cc1` the inhibition was -1.5% (inactive). With `COC(=O)c1ccccc1NC(=O)c1sc(=S)n(C)c1N` the inhibition was -14.8% (inactive). `O=C(O)C1CCCCC1C(=O)NCc1ccc(F)cc1` (stereo unspecified) was tested, and the inhibition was 13.1% (inactive). `COc1ccc(S(=O)(=O)N2CCC(C(=O)NCc3ccccn3)CC2)cc1Cl` was tested, and the inhibition was 16.7% (inactive). With `Fc1cccc(Cl)c1CNc1ccc(N2CCCC2)cc1` the inhibition was 87.2% (active). With `CCN1C(=O)S/C(=C/c2ccc(Sc3nc4ccccc4[nH]3)o2)C1=O` the inhibition was 56.4% (active). With `O=C(COc1ccccc1[N+](=O)[O-])N/N=C/c1ccc(O)c([N+](=O)[O-])c1` the inhibition was -10.2% (inactive). For `O=C(NC1CCSC1=O)C1CCCCC1` (stereo unspecified), the inhibition was -2.2% (inactive). With `COc1ccc(Cl)cc1N/C(N)=N/c1nc(CSc2ccc(C)cc2)cc(=O)[nH]1` the inhibition was 3.7% (inactive). `CCOC(=O)Cn1nc(C)n(-c2ccc(C(C)(C)C)cc2)c1=O` was tested, and the inhibition was 12.5% (inactive). For `CCOC(=O)C1CCCN(c2cc(NCCCO)c([N+](=O)[O-])c3nonc23)C1` (stereo unspecified), the inhibition was 32.9% (inactive). `CC[n+]1c(/C=C/Nc2ccccc2)oc2ccccc21` was tested, and the inhibition was 1.7% (inactive). In the case of `CC1=NOC(=O)/C1=C/c1ccc(-c2ccc(Cl)cc2)o1`, the inhibition is reported as 21.9% (inactive). With `Cc1cc2c(cc1C)CSC(c1c(O)ccc3ccccc13)SC2` the inhibition was 21.9% (inactive). In the case of `O=C(CSc1nc2ccccc2c(=O)[nH]1)c1ccc(O)cc1O`, the inhibition is reported as -5.9% (inactive). For `O=C(CS(=O)(=O)c1cn(Cc2cccc(F)c2)c2ccccc12)N1CCOCC1`, the inhibition was 5.3% (inactive). For `COc1ccc(S(=O)(=O)N2CCN(Cc3ccc(Cl)cc3)CC2)cc1`, the inhibition was 14.7% (inactive). With `COc1ccccc1NC(=O)c1ccc(NC(=O)COC(=O)C2CCCCC2)cc1` the inhibition was 10.6% (inactive). For `COc1ccc(/C=N/NC(=O)c2ccccc2)cc1CN1CCN(c2ccc(F)cc2)CC1`, the inhibition was -6.3% (inactive). With `CSc1nc2sc(-c3ccccc3)cc2c(=O)n1N` the inhibition was -6.6% (inactive). `CCC(C)(C)NC(=O)CN(Cc1ccc2c(c1)OCO2)C(=O)CCC(=O)Nc1nccs1` was tested, and the inhibition was -5% (inactive). In the case of `Cc1ccccc1Cn1ccc(NC(=O)c2cnn3cccnc23)n1`, the inhibition is reported as 10.4% (inactive). `Cn1c(C(C(=O)NCC2CCCO2)N(CCc2ccccc2)C(=O)Cn2nnc3ccccc32)nc2ccccc21` (stereo unspecified) was tested, and the inhibition was 2.6% (inactive). `c1cc(-c2ccncc2)ccn1` was tested, and the inhibition was -8.5% (inactive). `CC12CCC3(CO)COC(c4ccccc4O1)C2C3` (stereo unspecified) was tested, and the inhibition was 3.4% (inactive). For `CC(C)N=c1scc(-c2cccs2)n1/N=C/c1ccc(O)c(O)c1O`, the inhibition was 75.9% (active). For `Cc1ccc2oc(-c3ccccc3C(=O)O)cc(=O)c2c1`, the inhibition was -3.3% (inactive). In the case of `CCCCc1nc(Cl)c(C#N)c2c1CSC(C)(C)C2`, the inhibition is reported as 13.1% (inactive). `CCOc1ccccc1NC(=O)C1CCN(S(=O)(=O)c2c(C)nn(C)c2C)CC1` was tested, and the inhibition was 112% (active). In the case of `CC(C)(C)C1=CC(=Nc2ccccc2N)C=C(C(C)(C)C)C1=O`, the inhibition is reported as -7.3% (inactive). With `CCCCN(C(=O)c1ccc(NC(=O)C(C)C)cc1)c1ccccc1` the inhibition was 8.2% (inactive). In the case of `c1ccc(C2=Nn3c(nnc3-c3ccco3)SC2)cc1`, the inhibition is reported as 75.6% (active). With `CCN1C(=O)C2(C(C#N)=C(N)Oc3cc(C)oc(=O)c32)c2ccccc21` (stereo unspecified) the inhibition was 5.6% (inactive). In the case of `CC1Cc2ccccc2N1C(=O)CSc1nnc(-c2ccc(S(=O)(=O)N3CCOCC3)cc2)n1C` (stereo unspecified), the inhibition is reported as -0.3% (inactive). For `Cc1ccc(/C=N\NC(=O)C2COc3cc4ccccc4cc3O2)o1` (stereo unspecified), the inhibition was 5% (inactive). In the case of `CN1C(=S)SC(N(O)C(=O)Nc2cccc3ccccc23)C1(C)C` (stereo unspecified), the inhibition is reported as 37.9% (inactive). For `NS(=O)(=O)c1ccc(NC(=S)NCc2ccc(Cl)cc2)cc1`, the inhibition was 58.1% (active). `CCOC(=O)c1c(N)sc(C(=O)OC)c1C` was tested, and the inhibition was -6.6% (inactive). In the case of `NC(N)=N/N=C/c1ccc(Br)cc1`, the inhibition is reported as -2.5% (inactive). In the case of `CCOc1cccc(CNc2ccc(O)cc2)c1OCc1ccc(Cl)cc1Cl`, the inhibition is reported as 40.3% (inactive). For `Cc1nn(C)cc1C(=O)Nc1cc(Oc2ccc(Cl)cc2)cc([N+](=O)[O-])c1`, the inhibition was -2.9% (inactive). With `CCc1c(C)sc(NC(=O)CSc2nc3c(c(C(F)(F)F)n2)CCc2ccccc2-3)c1C#N` the inhibition was 0.3% (inactive). With `COc1cc(C(=O)O/N=C2\C=CC(=O)C(C)=C2)cc(OC)c1OC` the inhibition was 50.7% (active). In the case of `COc1ccc(-c2cc(C(=O)Nc3sc4c(c3C#N)CCCC4)c3ccccc3n2)cc1`, the inhibition is reported as 7.1% (inactive). In the case of `COc1cccc(C(c2sc3nc(C)nn3c2O)N2CCc3ccccc3C2)c1` (stereo unspecified), the inhibition is reported as 65.3% (active).
